# The entries come from a sample that favours hits as a whole.
# SARS PLpro yeast: blocks SARS-CoV papain-like protease in a yeast assay; Potency, µM (titrated, usually from 32.9 µM), without a hit: at the highest dose activity, positive = growth rescue, most hits filed as activators; S. cerevisiae expressing SARS-CoV PLpro, growth rescue; 0.19% of 330,000 active; calls by dose curve; also: potency is read from the fitted curve at half-maximal effect; 0% is about no effect; nearly all actives have a fitted effect of over 55% in size
# AmpC inh detg: AmpC beta-lactamase inhibition with detergent present; AmpC hydrolysis of nitrocefin, absorbance 480 nm, 0.01% Triton; Potency, µM (highest dose often 114 µM), without a hit: at the highest dose activity change, negative = inhibition, usual class: inhibitors; 0.041% of 370,000 active;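 also: potency is read from the fitted curve at half-maximal effect; 0% = no-compound wells and -100% = no-enzyme wells; nearly all actives have a fitted effect of over 25% in size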
# Target sequence (P00811 whole entry, looked up): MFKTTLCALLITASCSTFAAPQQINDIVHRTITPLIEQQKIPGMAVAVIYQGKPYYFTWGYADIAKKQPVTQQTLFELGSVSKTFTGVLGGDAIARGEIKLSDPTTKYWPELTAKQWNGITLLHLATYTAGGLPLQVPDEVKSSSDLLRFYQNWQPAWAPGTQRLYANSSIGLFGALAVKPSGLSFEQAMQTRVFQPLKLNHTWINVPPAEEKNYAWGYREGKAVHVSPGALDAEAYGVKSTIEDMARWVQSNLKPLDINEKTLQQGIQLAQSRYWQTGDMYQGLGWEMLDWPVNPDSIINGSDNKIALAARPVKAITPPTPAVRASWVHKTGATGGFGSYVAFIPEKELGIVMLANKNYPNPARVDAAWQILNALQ
#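 AmpC (5.3 nM in the dispensed reagent) in 20 mM phosphate pH 7.0 with 0.01% (detergent screen) or 0.0001% Triton X-100 was preincubated with compounds for 15 min at room temperature. Nitrocefin was then added from an 800 uM solution, and hydrolysis was followed at 480 nm.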
# Shiga toxin inh: Shiga toxin inhibition; Vero cells, Shiga toxin protein synthesis inhibition reporter; inhibition, % at 38.7 µM; 9.2% of 290,000 active; AID 2315; in the data active = inhibition mostly above about 28%, no sharp cut-off; inactive = mostly below about 43%; also: 0% is about no effect
# Cycloheximide cs: counter-screen for Shiga toxin inhibitors: cycloheximide protein synthesis inhibition | AID 2314 | 12% of 300,000 active | cell reporter, cycloheximide protein synthesis inhibition counterscreen | max response, %; in the data active = max response mostly above about 13%, no sharp cut-off; inactive = mostly below about 14%; also: read at 38.3 µM for the half of the compounds with a filed dose; 0% is about no effect
# AmpC inh no detg: blocks E. coli AmpC beta-lactamase in detergent-free assay; P00811; AmpC nitrocefin hydrolysis, absorbance 480 nm, 0.0001% Triton; Potency, µM (series often up to 57.1 µM), for the others: at the highest dose activity change, negative = inhibition, actives largely listed as inhibitors; 0.52% of 330,000 active;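 also: potency is read from the fitted curve at half-maximal effect; plate controls were no compound for no effect and no enzyme for full effect; nearly all actives have a fitted effect of over 20% in size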
#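 20 mM phosphate pH 7.0 + 0.01% (detergent screen) or 0.0001% Triton X-100; 5.3 nM AmpC reagent; cpd preinc 15 min RT; nitrocefin (800 uM stock) to start; A480 q20 s × 4 min; Activity was normalised to no-enzyme and no-compound control wells.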
# AMA1 RON2 block: inhibitors of Plasmodium falciparum AMA1-RON2 interaction | AlphaScreen AMA1-biotinylated RON2 peptide binding | Potency, µM (doses to about 58.2 µM), for the others: top-dose activity change, negative = inhibition, most hits filed as inhibitors | 0.2% of 360,000 active | AID 720542;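 also: potency is read from the fitted curve at half-maximal effect; 0% = vehicle wells and -100% = peptide control; nearly all actives have a fitted effect of over 45% in size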
#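 AMA1 (3D7) with his tag at 25 nM final met compounds first, then biotinylated RON2 peptide at 25 nM; detection used donor plus acceptor beads, 10 µg/mL apiece, read by AlphaScreen after 30 min at room temperature.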
# The depositor's hits bear a star; ? = inconclusive; / = not tested or not shown. Unless noted, calls follow the shape of the dose curve; as a rule, active = well fitted curve in the direction sought with a large enough effect; inconclusive = small, poorly fitted or top-dose-only effect, or another doubt; inactive = no such curve, though single readings can be large; an effect the other way counts as inactive or inconclusive.
SMILES,SARS PLpro yeast,AmpC inh detg,Shiga toxin inh,Cycloheximide cs,AmpC inh no detg,AMA1 RON2 block
Nc1nc(Br)c2c(F)cccc2c1-c1ccc(Cl)cc1,10%,-5%,-8,-2,-36%,41%
Cc1nn(-c2ccc(C(=O)O)cc2)c(C)c1Cl,-3%,5%,58*,25*,-21%,-14%
COc1cc(NC(=O)c2nc(-c3ccc(Cl)cc3)n3c2CCCCC3)cc(OC)c1OC,/,15%,/,/,/,/
CCCN1CC23C=CC(O2)C(C(=O)O)C3C1=O (stereo not given),-1%,?,-4,-4,35µM*,0%
O=C(O)CCCCCNC(=O)Nc1ccc2c(c1)OCCO2,0%,-15%,30,15,-26%,4%
Nc1cccn2c(-c3ccc(Cl)c(Cl)c3)cnc12,-4%,-2%,92*,74*,?,0%
CN(C)/N=C/c1ccc(OS(=O)(=O)c2ccccc2)cc1,-2%,1%,64*,47*,-3%,-21%
CCOc1ccccc1N(C(=O)Nc1ccc(Cl)cc1)C1=NC(C)CS1 (stereo not given),10%,4%,82*,25*,-18%,-5%
CC(C)c1ccc(C2OC(CCc3ccccc3)Cc3[nH]c(=S)[nH]c(=O)c32)cc1 (stereo not given),/,/,/,/,/,111%
COc1ccc(Cl)cc1NC(=O)C(OC)c1ccccc1 (stereo not given),-3%,-7%,9,4,0%,-1%
CC(CNC(=O)c1ccccc1Cl)c1ccccc1 (stereo not given),4%,?,36*,34*,5%,2%
Cc1cccc(CN2CCC(CNC(=O)Nc3ccccc3F)CC2)c1,/,/,/,/,/,11%
O=C(COC(=O)CCC(=O)c1ccc(F)cc1)Nc1ccc(N2CCOCC2)cc1,5%,?,1,-3,-10%,-7%
NNC(=O)c1ccc(COc2ccc3ccccc3c2)cc1,0%,2%,45*,35*,-18%,77%
COc1ccc2[nH]cc(CCNC(=O)Nc3cccc(F)c3)c2c1,/,9%,/,/,/,/
Cc1cc([N+](=O)[O-])c2[nH]c(C(=O)N/N=C/c3ccccc3C(=O)O)c(-c3ccccc3)c2c1,-13%,8%,18,19,-40%,6%
O=C(COc1ccccc1)Nc1ccccc1NS(=O)(=O)c1cccs1,3%,0%,17,-2,-24%,-17%
CC(C)n1cc(/C=N/Nc2ccc(Cl)c(C(=O)O)c2)c2ccccc21,-3%,-14%,/,49*,-30%,/
O=C(CNc1cccc2ccccc12)c1ccc([N+](=O)[O-])cc1,9%,7%,-3,-3,-23%,-23%
COc1ccc(-n2ncc3c(N4CCN(Cc5ccccc5)CC4)ncnc32)cc1,-1%,?,16,5,-14%,?
N/C(=N\OC(=O)c1ccccc1Cl)c1cccc([N+](=O)[O-])c1,-1%,-18%,52*,37*,-9%,0%
Cc1cc(C(=O)O/N=C(\N)c2ccc(C(C)(C)C)cc2)no1,-1%,-3%,42*,33*,-18%,-4%
C[C@@H]1Cn2cnc(C(=O)Nc3cccc(Cl)c3)c2C(=O)N1,/,/,/,/,/,134%
O=C(Nc1ccc(O)cc1)c1cccc(Oc2ccc([N+](=O)[O-])cc2)c1,0%,-3%,15,2,19%,-2%
O=C(Nc1ccc(S(=O)(=O)N2CCCC2)cc1)c1ccc([N+](=O)[O-])cc1,10%,-11%,-3,2,-19%,-4%
CCOC(=O)C1CCN(C(=O)c2cc3c(s2)-c2ccccc2OC3)CC1,-5%,?,40*,21*,90%,39%
O=S(=O)(NCCn1ccc2ccccc21)c1ccccc1,-10%,-14%,29,4,25µM*,-2%
C=C1C(C(=O)Nc2cccc(OC)c2)C1C(=O)Nc1cccc(OC)c1 (stereo not given),1%,3%,10,-1,-41%,19%
Cc1ccc2scc(N3CCC(C)CC3)c(=O)c2c1,/,-5%,/,/,/,/
COc1ccc(/C=N/NC(=O)c2ccccc2F)cc1CN1CCN(c2ccc(F)cc2)CC1,-7%,2%,-6,11,-7%,?
